Test [1] can be described thus: APR_HepG2_NuclearSize_72hr: Apredica 72-hour HepG2 Assay for Nuclear Size (AID 2282925). As to conditions: high-content imaging, actives raise or lower the signal. In outline: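 HepG2 cells were exposed to compounds at ten concentrations from 0.39 to 200 uM (duplicate, 0.5% DMSO final) for 72 hr. After fixation in 3.7% formaldehyde, nuclei were stained with Hoechst 33342 (2 ug/mL) and imaged at 20x.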

Test [2] is described as follows: ATG_CRE_CIS: Attagene CIS-FACTORIAL HepG2 Assay for human cAMP Responsive Element (CRE) binding protein 3 (AID 2282926). To be noted: HepG2 CRE cis-reporter, Attagene multiplexed mRNA; actives raise or lower the signal. In outline:
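HepG2 cells transiently transfected with cis-element-driven multiple reporter transcription units; CRE reporter mRNA measured 24 h after dosing by RT-PCR, 6-FAM labelling, HpaI digestion and capillary electrophoresis. Bidirectional fit versus DMSO baseline.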

Test [3] deals with CCAAT/enhancer-binding protein beta (Homo sapiens) (UniProt P17676). Put plainly: ATG_C_EBP_CIS: Attagene CIS-FACTORIAL HepG2 Assay for human CCAAT/Enhancer Binding Protein (C/EBP) beta (AID 2282927). As to conditions: HepG2 Attagene cis-factorial transcription factor reporter; actives raise or lower the signal. The method in brief: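 RT-PCR/capillary electrophoresis fluorescence of reporter mRNA, 24 h post-dose, in HepG2 cells carrying transfected cis-promoter reporter units. Bidirectional curve fitting against DMSO baseline captures gain or loss of signal.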
Chain of CCAAT/enhancer-binding protein beta (Homo sapiens) (P17676 whole entry, looked up): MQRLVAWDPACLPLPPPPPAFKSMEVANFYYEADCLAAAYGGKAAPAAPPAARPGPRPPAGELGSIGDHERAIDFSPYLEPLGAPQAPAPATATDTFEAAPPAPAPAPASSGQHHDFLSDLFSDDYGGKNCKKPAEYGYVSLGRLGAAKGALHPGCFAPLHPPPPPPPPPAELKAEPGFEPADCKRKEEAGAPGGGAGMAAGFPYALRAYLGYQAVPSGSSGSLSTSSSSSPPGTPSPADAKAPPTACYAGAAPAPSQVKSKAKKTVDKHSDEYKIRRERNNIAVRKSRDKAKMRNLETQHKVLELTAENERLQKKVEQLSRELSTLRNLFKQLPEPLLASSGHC

Test [4] is described as follows: ATG_CMV_CIS: Attagene CIS-FACTORIAL HepG2 Assay for human CMV (Internal Marker) (AID 2282928).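 Also: endpoint acts as a background internal control marker rather than a target.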 To be noted: HepG2 CMV promoter reporter, transcription factor profiling; actives raise or lower the signal. In outline:
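CMV internal-marker background readout in transiently transfected HepG2 cells bearing cis-regulated reporter units. Reporter mRNA is measured 24 h after dosing by RT-PCR and capillary electrophoresis, with bidirectional fitting against DMSO.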

Test [5] is described as follows: ATG_DR4_LXR_CIS: Attagene CIS-FACTORIAL HepG2 Assay for human Liver X Receptor (LXR), DR4 submotif (AID 2282929). To be noted: HepG2 Attagene DR4 cis-reporter, mRNA transcription; actives raise or lower the signal. The method in brief:
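Cells were transfected with multiple reporter transcription units, exposed to chemicals for 24 hours, then lysed for RNA. Reporter mRNA induction was measured by RT-PCR with capillary electrophoresis detection and fitted in both directions relative to DMSO.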

The target in test [6] is Aryl hydrocarbon receptor (Homo sapiens) (UniProt P35869). Put plainly: ATG_Ahr_CIS: Attagene CIS-FACTORIAL HepG2 Assay for human Aryl Hydrocarbon Receptor (Ahr) (AID 2282930). As to conditions: HepG2 AhR cis-factorial reporter transcription; actives raise or lower the signal. In outline:
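HepG2 cells transiently transfected with cis-element-driven multiplexed reporter transcription units; endogenous transcription factor activity measured as reporter mRNA 24 h after dosing. RT-PCR, 6-FAM labelling, HpaI digestion, capillary electrophoresis; bidirectional fitting versus DMSO baseline.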

The nature of test [7]: ATG_AP_1_CIS: Attagene CIS-FACTORIAL HepG2 Assay for human Activator Protein 1 (AP-1) (AID 2282931). As to conditions: HepG2 Attagene cis-factorial AP-1 reporter mRNA; actives raise or lower the signal. The method in brief:
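Endogenous transcription-factor activity in human HepG2 liver cells is read through a cis-promoter reporter transcript, sampled 24 h after dosing. Detection uses RT-PCR with capillary electrophoresis; values come from bidirectional fitting relative to DMSO.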

Test [8] is described as follows: ATG_AP_2_CIS: Attagene CIS-FACTORIAL HepG2 Assay for human Activator Protein 2 (AP-2) (AID 2282932). To be noted: HepG2 AP-2 cis-reporter, Attagene transcription factor profiling; actives raise or lower the signal. In outline:
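HepG2 cells were transiently transfected with multiple cis-promoter reporter transcription units and dosed for 24 h. Reporter mRNA was measured by RT-PCR with capillary electrophoresis fluorescence; bidirectional fits relative to DMSO baseline.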

The nature of test [9]: ATG_BRE_CIS: Attagene CIS-FACTORIAL HepG2 Assay for human Bone Morphogenetic Protein (BMP) Response Element (BRE) (AID 2282933). As to conditions: HepG2 BMP response element reporter, Attagene transcription factor profiling; actives raise or lower the signal. The method in brief: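 After a 24 h chemical treatment, transiently transfected HepG2 cells were lysed for RNA; reporter transcripts were quantified by fluorescent RT-PCR and capillary electrophoresis, normalised to DMSO.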

Test [10] concerns the target Transcription factor E2F1 (Homo sapiens) (UniProt Q01094). Put plainly: ATG_E2F_CIS: Attagene CIS-FACTORIAL HepG2 Assay for human E2F Transcription Factor 1 (AID 2282935). To be noted: HepG2 Attagene cis-reporter, E2F reporter RNA transcripts; actives raise or lower the signal. The method in brief: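 HepG2 cells transiently transfected with multiplexed cis-element reporter units, dosed for 24 h. Reporter mRNA measured by RT-PCR, 6-FAM primer-extension labeling, HpaI digestion and capillary electrophoresis; bidirectional fit versus DMSO baseline.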

A short description of test [11]: ATG_E_Box_CIS: Attagene CIS-FACTORIAL HepG2 Assay for human Enhancer Box (E-box) (AID 2282936). As to conditions: HepG2 E-box cis-reporter transcription, actives raise or lower the signal. In outline:
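HepG2 cells transiently transfected with multiplexed cis-element reporter units sensing endogenous transcription factor activity; 24 h compound exposure. Reporter mRNA measured by RT-PCR, 6-FAM primer extension, HpaI digestion and capillary electrophoresis; bidirectional fit versus DMSO.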

The nature of test [12]: ATG_M_61_CIS: Attagene CIS-FACTORIAL HepG2 Assay for M61 Transcription Factor (Internal Marker) (AID 2282937). To be noted: HepG2 Attagene CIS-FACTORIAL M61 internal marker reporter; actives raise or lower the signal. The method in brief: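 Cells were transfected with reporter units under cis-regulatory promoters, treated with chemicals for 24 h, then lysed for RNA. Reporter transcripts were quantified by RT-PCR and capillary electrophoresis, and activity was fitted bidirectionally against DMSO.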

The nature of test [13]: ATG_EGR_CIS: Attagene CIS-FACTORIAL HepG2 Assay for human Early Growth Response 1 (EGR1) (AID 2282938). To be noted: HepG2 Attagene CIS-FACTORIAL EGR reporter mRNA; actives raise or lower the signal. In outline: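 Endogenous TF activity in HepG2 liver cells was gauged through cis-promoter reporter constructs transiently transfected. After 24 h dosing, reporter mRNA was quantified by RT-PCR and capillary electrophoresis, and curves fitted in both directions versus DMSO.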

Test [14] in a line: ATG_M_19_CIS: Attagene CIS-FACTORIAL HepG2 Assay for M19 Transcription Factor (Internal Marker) (AID 2282939). As to conditions: HepG2 Attagene CIS-FACTORIAL M19 internal marker reporter; actives raise or lower the signal. In outline:
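In this multiplexed cell assay, transiently transfected HepG2 reporter units report endogenous transcription-factor activity; after 24 hours of treatment, labelled reporter cDNA fragments are quantified by capillary electrophoresis and fitted bidirectionally against DMSO.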

Test [15] in a line: ATG_ERE_CIS: Attagene CIS-FACTORIAL HepG2 Assay for Estrogen Response Element (ERE) (AID 2282940). To be noted: HepG2 ERE cis-reporter, Attagene RNA transcript; actives raise or lower the signal. In outline: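 Measuring endogenous transcription factor output, the assay doses transfected HepG2 cells for 24 hours and quantifies reporter transcripts by fluorescent RT-PCR and capillary electrophoresis, with DMSO as baseline.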

Test [16] is described as follows: ATG_Ets_CIS: Attagene CIS-FACTORIAL HepG2 Assay for human Erythroblast Transformation Specific (ETS) (AID 2282941). As to conditions: HepG2 ETS cis-reporter transcription, actives raise or lower the signal. The method in brief: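 HepG2 cells transfected with multiple cis-regulated reporter units measuring endogenous ETS-driven transcription, 24 h after dosing. Reporter mRNA quantified by RT-PCR with capillary electrophoresis; bidirectional fit relative to DMSO.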

Test [17] concerns the target Hepatocyte nuclear factor 3-beta (Homo sapiens) (UniProt Q9Y261). The test can be described thus: ATG_FoxA2_CIS: Attagene CIS-FACTORIAL HepG2 Assay for human Forkhead box A2 (FOXA2) (AID 2282942). To be noted: HepG2 cis-reporter transcription factor activity, 24 h; actives raise or lower the signal. In outline: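 Endogenous transcription factor activity was read in HepG2 cells carrying transiently transfected cis-promoter reporter units. After 24 h dosing, reporter mRNA was quantified by RT-PCR and capillary electrophoresis, and values fitted bidirectionally versus DMSO.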

Test [18] is described as follows: ATG_FoxO_CIS: Attagene CIS-FACTORIAL HepG2 Assay for human Forkhead box O (FoxO) (AID 2282943). To be noted: HepG2 Attagene cis-reporter, FoxO element, mRNA; actives raise or lower the signal. The method in brief:
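HepG2 cells transiently transfected with cis-promoter-driven multiple reporter transcription units; 24 h after chemical dosing, reporter mRNA quantified by RT-PCR, fluorescent primer extension, HpaI digestion and capillary electrophoresis. Bidirectional fitting versus DMSO baseline.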

Test [19] can be described thus: ATG_GATA_CIS: Attagene CIS-FACTORIAL HepG2 Assay for human GATA Binding Protein (AID 2282944). As to conditions: HepG2 GATA cis-element reporter, Attagene multiplex mRNA; actives raise or lower the signal. The method in brief:
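Measures endogenous transcription factor-driven reporter mRNA in HepG2 cells transiently carrying cis-regulated constructs. 24 h dosing; RNA via oligo(dT) reverse transcription, PCR, HpaI digestion, capillary electrophoresis; fitted relative to DMSO.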

Test [20] addresses Retinoic acid receptor alpha (Homo sapiens) (UniProt P10276). The test can be described thus: ATG_DR5_RAR_CIS: Attagene CIS-FACTORIAL HepG2 Assay for human Retinoic Acid Receptor Alpha (RARE), DR5 submotif (AID 2282934).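 As to AC50: reporter responds to endogenous RAR alpha beta and gamma in HepG2 not RARA alone.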 As to conditions: HepG2 Attagene cis-factorial RARE DR5 reporter, mRNA; actives raise or lower the signal. The method in brief:
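HepG2 cells transiently transfected with multiplexed reporter units under cis (DR5 RARE) promoters, so endogenous transcription factor activity is measured. After 24 h compound exposure, reporter mRNA is quantified by RT-PCR with fluorescent labelling and capillary electrophoresis; bidirectional fitting versus DMSO.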

Broadly, the AC50 is the concentration at which the activity in the assay is half-maximal.

Values joined by “and” are separate entries in the source; they are usually repeats but may differ in a detail not shown here. Identical values can stand only once. Some structures have more than one record in an assay (separate samples or runs), and their calls can disagree. Active and inactive are the calls of the source. The calls were made as follows: active = hit-call score of the fitted dose curve at least 0.9, where 1 is the maximum; inactive = score below 0.9.

Chain of Transcription factor E2F1 (Homo sapiens) (Q01094 whole entry, looked up): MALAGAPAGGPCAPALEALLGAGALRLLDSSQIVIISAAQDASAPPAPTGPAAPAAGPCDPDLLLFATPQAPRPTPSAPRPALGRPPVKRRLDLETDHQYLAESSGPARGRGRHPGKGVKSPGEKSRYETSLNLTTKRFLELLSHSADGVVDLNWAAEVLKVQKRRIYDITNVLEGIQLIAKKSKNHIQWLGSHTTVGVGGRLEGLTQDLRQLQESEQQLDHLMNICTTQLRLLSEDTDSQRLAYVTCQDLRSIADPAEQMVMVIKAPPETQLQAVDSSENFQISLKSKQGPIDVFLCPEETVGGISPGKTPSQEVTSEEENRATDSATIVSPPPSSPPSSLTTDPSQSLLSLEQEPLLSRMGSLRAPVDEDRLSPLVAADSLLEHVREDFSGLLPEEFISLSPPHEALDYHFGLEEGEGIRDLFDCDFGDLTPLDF
Chain of Aryl hydrocarbon receptor (Homo sapiens) (P35869 whole entry, looked up): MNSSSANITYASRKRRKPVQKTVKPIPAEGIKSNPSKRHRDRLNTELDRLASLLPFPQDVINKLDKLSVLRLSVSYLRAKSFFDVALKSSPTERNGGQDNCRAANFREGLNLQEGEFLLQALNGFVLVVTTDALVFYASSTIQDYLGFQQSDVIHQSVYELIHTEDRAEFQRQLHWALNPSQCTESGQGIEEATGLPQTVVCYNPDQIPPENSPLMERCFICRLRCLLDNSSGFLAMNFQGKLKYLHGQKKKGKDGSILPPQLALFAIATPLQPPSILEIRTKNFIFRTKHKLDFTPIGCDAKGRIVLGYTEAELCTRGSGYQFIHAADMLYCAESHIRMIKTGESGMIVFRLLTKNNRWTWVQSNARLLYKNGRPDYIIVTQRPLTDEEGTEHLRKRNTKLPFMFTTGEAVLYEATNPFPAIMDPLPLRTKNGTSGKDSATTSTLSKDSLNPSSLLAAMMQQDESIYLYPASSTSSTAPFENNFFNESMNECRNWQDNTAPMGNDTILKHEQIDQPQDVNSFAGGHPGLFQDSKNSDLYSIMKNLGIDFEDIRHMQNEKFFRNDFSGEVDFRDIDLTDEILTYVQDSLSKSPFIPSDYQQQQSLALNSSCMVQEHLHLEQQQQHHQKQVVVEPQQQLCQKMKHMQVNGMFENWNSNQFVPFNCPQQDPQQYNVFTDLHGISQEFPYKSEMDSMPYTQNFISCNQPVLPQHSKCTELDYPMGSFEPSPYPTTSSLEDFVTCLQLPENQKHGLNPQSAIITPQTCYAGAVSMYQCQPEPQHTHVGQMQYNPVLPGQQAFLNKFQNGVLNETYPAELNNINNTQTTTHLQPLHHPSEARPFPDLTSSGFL
Chain of Retinoic acid receptor alpha (Homo sapiens) (P10276 whole entry, looked up): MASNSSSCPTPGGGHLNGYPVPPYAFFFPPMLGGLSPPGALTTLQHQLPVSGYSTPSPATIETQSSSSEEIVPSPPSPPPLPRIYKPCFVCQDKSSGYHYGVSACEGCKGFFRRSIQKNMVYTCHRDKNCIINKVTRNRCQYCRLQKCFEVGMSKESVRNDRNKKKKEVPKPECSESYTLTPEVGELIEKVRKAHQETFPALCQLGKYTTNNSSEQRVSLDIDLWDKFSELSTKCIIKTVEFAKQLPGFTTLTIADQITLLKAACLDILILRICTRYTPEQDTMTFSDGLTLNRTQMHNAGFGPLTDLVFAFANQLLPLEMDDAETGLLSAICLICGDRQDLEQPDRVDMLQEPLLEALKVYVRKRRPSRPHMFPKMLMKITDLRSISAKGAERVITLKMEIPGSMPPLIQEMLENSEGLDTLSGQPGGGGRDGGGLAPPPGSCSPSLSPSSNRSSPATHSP
Chain of Hepatocyte nuclear factor 3-beta (Homo sapiens) (Q9Y261 whole entry, looked up): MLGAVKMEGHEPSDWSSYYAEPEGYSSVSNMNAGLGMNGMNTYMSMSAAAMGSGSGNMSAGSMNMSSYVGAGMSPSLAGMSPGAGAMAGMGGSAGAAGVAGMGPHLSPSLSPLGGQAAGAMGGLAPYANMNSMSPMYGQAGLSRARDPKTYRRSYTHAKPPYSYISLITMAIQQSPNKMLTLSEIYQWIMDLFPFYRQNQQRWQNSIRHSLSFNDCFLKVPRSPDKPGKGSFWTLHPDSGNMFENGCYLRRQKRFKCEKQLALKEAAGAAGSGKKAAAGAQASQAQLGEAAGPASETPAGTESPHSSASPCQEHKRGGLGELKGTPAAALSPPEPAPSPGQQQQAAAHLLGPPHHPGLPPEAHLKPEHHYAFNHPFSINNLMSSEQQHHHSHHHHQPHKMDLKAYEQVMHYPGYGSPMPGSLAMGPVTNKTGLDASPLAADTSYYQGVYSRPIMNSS

Turning to `O=C(O)c1nc(Cl)ccc1Cl`, the call in test [1], in test [2], in [3], in test [4], in [5] and in test [6] was inactive. The molecule was called inactive in test [7], in test [8], in test [9], in [10], in test [11] and in test [12]. Besides, the result in test [13], in test [14], in [15], in test [16], in test [17] and in test [18] was inactive. The molecule was called inactive in test [19]. Besides, in test [6], the AC50 was 50 µM (active).
Take `C=CCC1=C(C)C(OC(=O)C2C(C=C(C)C)C2(C)C)CC1=O` (stereo not drawn): the outcome in test [1], in [2], in [3], in [4], in test [5] and in [6] was inactive. The molecule was classed as inactive in test [8], in [10], in test [11], in [12], in [13] and in test [14]. The molecule was called inactive in test [15], in test [16], in [17] and in test [19]. Further, the AC50 in test [2] is 48.8 µM (active) [middle of 5 runs]; in test [3] it was 70.3 µM (active) and 111 µM (active) and 13.8 µM (active); in test [4] it was 35 µM (active) [middle of 5 runs]; in test [5] it was 51.1 µM (active) [middle of 4 runs]; in test [6], 43.6 µM (active) and 105 µM (active); in [8], 167 µM (active). In addition, the concentration at half-maximal activity (AC50) in test [10] was 132 µM (active); in [11], 46.9 µM (active); in test [13] it was 33.4 µM (active) [middle of 5 runs]; in test [14], 161 µM (active); in test [15] it was 35 µM (active) and 26.7 µM (active) and 12.7 µM (active); in test [16], 163 µM (active). The AC50 in [17] is 83.3 µM (active) and 125 µM (active) and 50 µM (active).
`CCCCC(CC)COC(=O)c1ccccc1C(=O)OCC(CC)CCCC` (stereo not drawn): the call in test [1], in test [2], in test [3], in test [4], in test [5] and in [6] was inactive. Moreover, the call in test [7], in test [8], in [9], in test [20], in test [10] and in test [11] was inactive. The molecule was classed as inactive in test [12], in [13], in test [14], in test [15], in test [16] and in test [17]. Besides, the molecule was classed as inactive in test [19].
Regarding `N#Cc1nn(-c2c(Cl)cc(C(F)(F)F)cc2Cl)c(N)c1S(=O)C(F)(F)F` (stereo not drawn), the molecule was classed as inactive in [1], in test [2], in test [3], in test [4], in [5] and in test [6]. Further, the outcome in [8], in [9], in test [20], in test [10], in test [11] and in test [12] was inactive. The outcome in [13], in test [14], in [15], in [16], in test [17] and in test [19] was inactive. In addition, the concentration at half-maximal activity (AC50) was 17.5 µM (active) in [2]; 18.1 µM (active) in test [3]; 50.5 µM (active) in test [5]; 24.8 µM (active) in [9]; 7.78 µM (active) in [20]; 29 µM (active) in [11]. In addition, the AC50 in test [13] was 35.8 µM (active).

The values above are taken from PubChem BioAssay (EPA / NIEHS).
